This note sets out measurements from PubChem BioAssay (NCATS).

Assay [1] concerns the target Peroxisome proliferator-activated receptor alpha (Homo sapiens) (UniProt Q07869). The assay is described as follows: qHTS assay for small molecule agonists of the peroxisome proliferator-activated receptor alpha (PPARalpha) signaling pathway (AID 651778). Further: % of control where 0% means no effect. The conditions noted are these: PathHunter PPARalpha complementation, chemiluminescence, 6 h; max response: active compounds read high. The procedure, abridged: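 Chemiluminescence from complemented enzyme reported PPARalpha activation in cells after 6 hr of compound treatment at 37 C. The detection reagent was incubated for 60 min at room temperature, and compounds were scored as agonists.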

Assay [2] can be described thus: qHTS assay for small molecule agonists of the antioxidant response element (ARE) signaling pathway measured by Nrf2-dependant transcriptional activity (AID 720636; active means well fitted curve in the direction sought with a large enough effect in the repeat runs; an effect the other way counts as inactive or inconclusive;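 further: HepG2 cells with an ARE-driven luciferase reporter; % of control where 0% means no effect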). The gist of the method:
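Nrf2-dependent transcription is measured in ARE-luc HepG2 cells: compound is applied for 16 hr at 37 C after a 6 hr attachment period, and luciferase activity is quantified by luminescence using ONE-Glo.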

The target in assay [3] is Nuclear receptor ROR-gamma (Homo sapiens) (UniProt P51449). The assay is described as follows: qHTS assay for small molecule antagonists of the retinoid-related orphan receptor gamma (ROR-gamma) signaling pathway (AID 651802). Further: nearly all actives have a fitted effect of over 60% in size. Further: potency means the concentration at half of the fitted maximal effect. The procedure, abridged: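 Luminescence (One-Glo, 30 min RT) measured 16 h after compound addition and doxycycline induction at 37C. Reporter: RORE-luciferase under TET-inducible ROR-gamma in CHO cells.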
Chain of Nuclear receptor ROR-gamma (Homo sapiens) (P51449 whole entry, looked up): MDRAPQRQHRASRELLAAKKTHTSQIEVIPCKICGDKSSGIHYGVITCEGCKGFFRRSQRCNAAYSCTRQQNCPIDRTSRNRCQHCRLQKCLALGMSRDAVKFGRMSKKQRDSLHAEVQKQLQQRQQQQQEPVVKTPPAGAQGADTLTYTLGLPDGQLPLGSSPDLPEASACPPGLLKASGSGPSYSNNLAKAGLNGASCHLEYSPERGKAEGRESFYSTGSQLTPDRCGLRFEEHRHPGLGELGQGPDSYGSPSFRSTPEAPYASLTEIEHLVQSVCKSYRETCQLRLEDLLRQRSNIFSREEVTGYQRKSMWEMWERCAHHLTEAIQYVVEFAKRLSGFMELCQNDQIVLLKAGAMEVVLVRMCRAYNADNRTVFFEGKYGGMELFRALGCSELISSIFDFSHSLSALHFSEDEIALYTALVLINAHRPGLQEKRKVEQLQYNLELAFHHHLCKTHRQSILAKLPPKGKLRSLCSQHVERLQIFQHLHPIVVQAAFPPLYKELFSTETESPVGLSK

A short description of assay [4]: qHTS assay for small molecule antagonists of the retinoid-related orphan receptor gamma (ROR-gamma) signaling pathway - cell viability counter screen (AID 720652; active means well fitted curve in the direction sought with a large enough effect in the repeat runs; an effect the other way counts as inactive or inconclusive;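 further: compound exposure lasted 16 hr before ATP read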; further: potency means the concentration at half of the fitted maximal effect). The procedure, abridged:
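Cytotoxicity counter screen: intracellular ATP (CellTiter-Glo luminescence) measured in the doxycycline-induced CHO RORE-luciferase reporter line after 16 hr compound exposure at 37 C, 5% CO2.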

Assay [5] deals with Arylsulfatase A (Homo sapiens) (UniProt P15289). Put plainly: qHTS screen for enhancers of Arylsulfatase A (ASA1): LOPAC Validation Assay (AID 720538). The conditions noted are these: outcome: dose series up to 57.5 µM. The procedure, abridged:
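First, ASA-I179S fibroblasts from an MLD patient adhered for 6 hrs. Next, compounds were added for 48h. Then pNCS substrate (0.5mM final) with lysis buffer reacted 14h at room temperature before NaOH stop and fluorescence measurement.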

Assay [6] can be described thus: qHTS for compounds that reverse cellular toxicity of Amyloid beta (A-beta) peptide in yeast: LOPAC Validation Assay (AID 720559).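 Further: plate controls were DMSO for no effect and equimolar ferric chloride plus clioquinol rescue for full effect.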 The procedure, abridged: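 Activity is expressed relative to DMSO and an equimolar ferric chloride/clioquinol mix. Compounds were pinned into medium with A-beta-expressing yeast, grown 48 hr at 30 C, then read by absorbance at 600 nm.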

Assay [7] is described as follows: qHTS for Activators of Parkin Expression: LOPAC Validation Assay (NLuc Reporter) (AID 720572). The gist of the method:
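Compound effects on Parkin promoter activity were measured as NanoLuc luminescence after 24 h at 37 C. The neuronal reporter line also carried FLuc, which was read first. LOPAC compounds were tested at 7 concentrations, with normalization to DMSO (0%) and positive control (100%).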

Assay [8] in a line: qHTS for Activators of Parkin Expression: LOPAC Validation Assay (FLuc Reporter) (AID 720573). The gist of the method: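 A neuronal cell line harbouring FLuc and NLuc reporters behind the Parkin promoter was exposed to compounds for 24 h. Firefly luciferase signal, measured after 10 min with detection reagent, was scaled to DMSO and positive-control wells.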
For assay [9], the target named is Tyrosine-protein kinase Yes (Homo sapiens) (UniProt P07947). The assay is described as follows: qHTS for small molecule inhibitors of Yes1 kinase: Primary Screen (AID 686947). Further: nearly all actives have a fitted effect of over 60% in size. Further: potency means the concentration at half of the fitted maximal effect. The procedure, abridged: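 ADP-Glo luminescence reports ADP formed by 4 nM Yes1 phosphorylating poly(E4Y) (0.3 mg/mL) with 0.1 mM ATP for 60 min at room temperature, following 20 min compound preincubation; normalised between DMSO wells with and without enzyme.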
Chain of Tyrosine-protein kinase Yes (Homo sapiens) (P07947 whole entry, looked up): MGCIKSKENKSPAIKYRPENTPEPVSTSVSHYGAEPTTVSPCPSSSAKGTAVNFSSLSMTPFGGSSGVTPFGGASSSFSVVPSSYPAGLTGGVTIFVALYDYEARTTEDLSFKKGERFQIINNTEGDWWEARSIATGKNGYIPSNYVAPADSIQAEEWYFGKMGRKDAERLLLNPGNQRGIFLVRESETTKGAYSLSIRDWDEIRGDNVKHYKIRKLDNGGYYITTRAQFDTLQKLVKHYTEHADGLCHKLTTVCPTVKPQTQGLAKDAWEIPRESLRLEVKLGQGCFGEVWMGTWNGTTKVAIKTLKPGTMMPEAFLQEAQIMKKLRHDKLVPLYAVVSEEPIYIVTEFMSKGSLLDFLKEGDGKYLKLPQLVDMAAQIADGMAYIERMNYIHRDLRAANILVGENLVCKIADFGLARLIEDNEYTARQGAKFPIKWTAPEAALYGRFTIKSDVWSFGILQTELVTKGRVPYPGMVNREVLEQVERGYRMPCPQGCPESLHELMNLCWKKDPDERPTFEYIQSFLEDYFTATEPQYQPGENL

Assay [10] is described as follows: qHTS for small molecule inhibitors of Yes1 kinase: Counter Assay (AID 686950).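 Further: no kinase present so only ADP-Glo detection of a fixed ADP amount is tested; luminescence from ADP-Glo reporting ADP in a fixed ATP and ADP mixture; series mostly up to about 77 µM; 0% = DMSO wells with ATP plus ADP and -100% = ATP-only wells without ADP.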 The procedure, abridged: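 ADP-Glo luminescence read after a 60 min room-temperature incubation of compound with an ATP/ADP mix (0.08 mM/0.02 mM) and no kinase, following a 20 min compound preincubation. Signal scaled between ATP+ADP (max) and 0.1 mM ATP-only (min) wells; Tris pH 7.5, Mg2+, DTT.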

Molecules are shown by their SMILES. Values joined by “and” are separate entries in the source; they are usually repeats but may differ in a detail not shown here. Identical values can stand only once. Values without a mark were called inactive. Results filed as inconclusive are left out. Active and inactive are the calls of the source. Unless noted, the call rests on the fitted dose curve; in most records, active means well fitted curve in the direction sought with a large enough effect; inconclusive means small, poorly fitted or top-dose-only effect, or another doubt; inactive means no such curve, though single readings can be large; an effect the other way counts as inactive or inconclusive.

Chain of Peroxisome proliferator-activated receptor alpha (Homo sapiens) (Q07869 whole entry, looked up): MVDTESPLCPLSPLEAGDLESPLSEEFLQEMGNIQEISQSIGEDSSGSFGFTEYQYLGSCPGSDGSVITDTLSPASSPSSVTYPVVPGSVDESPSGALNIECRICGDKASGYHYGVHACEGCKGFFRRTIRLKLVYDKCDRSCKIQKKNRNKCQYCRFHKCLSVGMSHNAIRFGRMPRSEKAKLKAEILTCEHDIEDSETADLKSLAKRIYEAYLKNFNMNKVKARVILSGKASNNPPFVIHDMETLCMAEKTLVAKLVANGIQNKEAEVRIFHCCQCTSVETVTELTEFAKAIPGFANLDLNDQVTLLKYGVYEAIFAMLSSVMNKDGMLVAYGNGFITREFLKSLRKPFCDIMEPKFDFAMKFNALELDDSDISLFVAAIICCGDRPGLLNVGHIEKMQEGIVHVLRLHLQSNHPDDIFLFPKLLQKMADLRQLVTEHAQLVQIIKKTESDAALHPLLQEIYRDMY
Chain of Arylsulfatase A (Homo sapiens) (P15289 whole entry, looked up): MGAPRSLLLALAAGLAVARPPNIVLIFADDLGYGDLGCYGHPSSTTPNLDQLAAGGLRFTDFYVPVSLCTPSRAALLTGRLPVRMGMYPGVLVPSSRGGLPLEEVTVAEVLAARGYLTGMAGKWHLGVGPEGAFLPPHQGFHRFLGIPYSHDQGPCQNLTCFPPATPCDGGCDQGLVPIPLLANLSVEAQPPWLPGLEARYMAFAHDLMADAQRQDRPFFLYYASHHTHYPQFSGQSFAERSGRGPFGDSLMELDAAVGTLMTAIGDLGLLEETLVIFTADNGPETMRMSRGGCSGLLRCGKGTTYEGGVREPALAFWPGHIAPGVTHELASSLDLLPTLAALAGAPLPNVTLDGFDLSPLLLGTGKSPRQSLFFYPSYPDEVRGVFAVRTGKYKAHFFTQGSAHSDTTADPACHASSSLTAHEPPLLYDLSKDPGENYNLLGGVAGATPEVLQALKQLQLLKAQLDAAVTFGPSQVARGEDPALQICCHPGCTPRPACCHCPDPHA

Consider `CC(C)(C)C(O)C(Oc1ccc(Cl)cc1)n1cncn1` (configuration not stated), for which, in [1], the max response is -0.528%. Also, in assay [2], the Potency result is “inactive”.
Consider `CCCCCCCCCCCCCCCC[N+](C)(C)C`, for which the max response in assay [1] is 1.77% and -0.579%. For the same compound, the Potency result in [2] was “inactive”.
`COc1ccc(C(c2ccc(OC)cc2)C(Cl)(Cl)Cl)cc1`: the max response in assay [1] is 12.2% and 6.03% and 0.144%. The Potency in assay [3] was 26600 nM (active); in assay [4], 66.8 µM (active) and 42.2 µM (active). Further, in [2], the Potency entry was “inactive”.
In the case of `Nc1ccc(N=Nc2ccccc2)cc1`, in [1], the max response was -2.06%.
As for `CCOP(=O)(NC(C)C)Oc1ccc(SC)c(C)c1` (configuration not stated), the max response in assay [1] is 2.22% and -0.0211%. Also, the Potency result in [3], in [2] and in assay [4] was “inactive” in each case.
With `CCCN(CCC)[C@@H]1CCc2ccc(O)cc2C1`, the outcome in [5], in assay [6], in assay [7] and in [8] was inactive.
On to `C1=CCOCc2cc(ccc2OCCN2CCCC2)Nc2nccc(n2)-c2cccc(c2)OCC1`, for which the Potency in [9] was 43.4 nM (active).
As for `C[C@@H](N)Cc1cnc[nH]1`, the outcome in assay [5], in assay [6], in assay [7] and in assay [8] was inactive.
`CC(=O)Nc1ccc(OC[C@](C)(O)C(=O)Nc2ccc([N+](=O)[O-])c(C(F)(F)F)c2)cc1`: the Potency entry in [9] is “inactive”. Further, the outcome in [10] was inactive.
With `CCCCC(CC)COC(=O)c1ccccc1C(=O)OCC(CC)CCCC` (configuration not stated), the max response in assay [1] was -1.13% and 3.57%. For the same compound, the Potency entry in [2] and in assay [4] was “inactive” each time.
For the compound `O=C(Oc1ccc([N+](=O)[O-])cc1)N1CCC(C(O)(c2ccc3c(c2)OCO3)c2ccc3c(c2)OCO3)CC1`, the Potency in [9] was 2440 nM (active). Besides, in [10], the call was inactive.
Take `CC(C)(O)C(=O)Nc1ccc([N+](=O)[O-])c(C(F)(F)F)c1`: the max response in [1] was -1.76%. The Potency result in [2] and in assay [4] was “inactive” in each case.
As for `C[C@]12N[C@H](Cc3ccccc31)c1ccccc12`, the result in [5] was inactive.
For `C=CC(=O)NCNC(=O)C=C`, the max response in assay [1] was -3.68% and -5.17%. The Potency entry in assay [2] and in assay [4] was “inactive” each time.
For `CC(C)[C@]12O[C@H]1[C@@H]1O[C@]13[C@]1(O[C@H]1C[C@H]1C4=C(CC[C@@]13C)C(=O)OC4)[C@@H]2O`, in assay [9], the Potency result is “inactive”. The call in [10] was inactive.
As to `CC(=O)[C@H]1CCC2C3CC[C@H]4C[C@H](O)CC[C@]4(C)C3CC[C@@]21C` (some centres not stated), the result in assay [5], in assay [6], in assay [7] and in assay [8] was inactive.
For the compound `O=C(O)COc1nc(Cl)c(Cl)cc1Cl`, the max response in assay [1] was -3.53%. In addition, in assay [2], the Potency entry is “inactive”.
Regarding `Brc1ccccc1-c1ccccc1`, the Potency entry in assay [3] is “inactive”.
Consider `Cc1nc2cnc3ccc(C#Cc4cccnc4)cc3c2n1-c1ccc(C(C)(C)C#N)cc1`, for which the Potency in assay [9] was 2180 nM (active).
As to `C[N+]1(C)C2CCC1CC(OC(=O)C(CO)c1ccccc1)C2` (configuration not stated), the result in assay [5], in [6], in assay [7] and in assay [8] was inactive.
`C[N+]1(C)C2CC(OC(=O)[C@H](CO)c3ccccc3)CC1C1OC12` (some centres not stated): the result in assay [5] was inactive.
For the compound `CCCN(CCC)C1CCc2ccc(O)cc2C1` (configuration not stated), the outcome in assay [5] was “inactive; inhibitor; fitted 0.0338 uM”. In addition, the compound was classed as inactive in assay [6], in [7] and in assay [8].
With `CC[C@@H](C(N)=O)N1CCCC1=O`, the outcome in [5], in [6], in [7] and in [8] was inactive.
Consider `O=C1CCCN1CC#CCN1CCCC1`, for which the result in assay [5], in assay [6], in assay [7] and in [8] was inactive.
As for `Cc1cc(O)ccc1Cl`, the max response in assay [1] was -2.23%. For the same compound, the Potency entry in assay [2] and in assay [4] was “inactive” throughout.
Take `CS(=O)(=O)c1ccc(C(=O)C2C(=O)CCCC2=O)c([N+](=O)[O-])c1`: the max response in [1] is -3.08%. The Potency entry in assay [2] was “inactive”.
On to `C#CCOC(=O)C1=CCCN(C)C1`, for which the outcome in assay [5], in assay [6], in assay [7] and in assay [8] was inactive.
As for `Cc1ccccc1-n1c(Cn2cnc3c(N)ncnc32)nc2cccc(C)c2c1=O`, the Potency entry in assay [9] was “inactive”. Besides, in assay [10], the compound was classed as inactive.
Regarding `O=C(O)c1cc(Oc2ccc(C(F)(F)F)cc2Cl)ccc1[N+](=O)[O-]`, the max response in [1] was -3.73%. Besides, in [2], the Potency entry was “inactive”.
Regarding `CC(Cc1ccc(O)cc1)NCC(O)c1cc(O)cc(O)c1` (configuration not stated), the result in [5], in assay [6], in assay [7] and in [8] was inactive.
With `C[C@]12CCC3C(CC[C@H]4C[C@H](O)CC[C@]34C)C1CC[C@@H]2C(=O)CO` (some centres not stated), in [5], the outcome is “inactive; inhibitor; fitted 2.3934 uM”. The result in assay [6], in [7] and in assay [8] was inactive.
For `Nc1cccc2c(N)cccc12`, in assay [3], the Potency result was “inactive”.
As for `CS(=N)(=O)CC[C@H](N)C(=O)O` (some centres not stated), the outcome in [5], in [6], in assay [7] and in assay [8] was inactive.
In the case of `NC1CC1c1ccccc1` (configuration not stated), the outcome in assay [5], in [6], in [7] and in assay [8] was inactive.
Turning to `C=CCON=C(C[C@H]1O[C@@H]2O[C@]3(C)CC[C@@H]4[C@H](C)CC[C@@H]([C@H]1C)[C@@]24OO3)[C@H]1O[C@@H]2O[C@]3(C)CC[C@H]4[C@H](C)CC[C@@H]([C@@H]1C)[C@@]24OO3`, the Potency in assay [9] was 6880 nM (active). The compound was called inactive in assay [10].
The corresponding values for `CC1CC(C)C(=O)C(C(O)CC2CC(=O)NC(=O)C2)C1` (configuration not stated) are “inactive” and “inactive”.
Consider `CN(C)[C@@H]1C(=O)C(C(N)=O)=C(O)[C@@]2(O)C(=O)C3=C(O)c4c(O)cccc4[C@@](C)(O)[C@H]3[C@H](O)[C@@H]12`, for which the max response in assay [1] is -3.16% and 0.185% and -4.32%. The Potency entry in [2] and in [4] was “inactive” each time.
In the case of `COc1ccc2c(c[n+](C)c3c4cc5c(cc4ccc23)OCO5)c1OC`, the Potency entry in [9] was “inactive”. The compound was classed as inactive in [10], in [5], in [6], in assay [7] and in [8].
As to `Cc1c(C(=O)Nc2cccc(C(F)(F)F)c2)cc(-c2ccccc2)n1CCCN1CCOCC1`, the Potency result in [9] is “inactive”. The compound was called inactive in [10].
On to `NC(N)=NOCCC(N)C(=O)O` (configuration not stated), for which, in assay [5], the outcome was “inactive; inhibitor; fitted 2.3934 uM”. Also, the outcome in [6], in [7] and in assay [8] was inactive.
On to `Cc1nc(-c2ccc(-c3ccc(C(=O)N4CCc5cc6c(cc54)C4(CCN(C)CC4)CO6)cc3)c(C)c2)no1`, for which, in assay [10], the result was inactive.
As to `COc1cc(C(O)CN)ccc1O` (configuration not stated), the outcome in [5], in [6], in assay [7] and in assay [8] was inactive.
With `c1cc(-c2cnn3cc(-c4ccc(OCCN5CCCCC5)cc4)cnc23)ccn1`, the Potency in [9] is 54.7 nM (active).
`CC(C)NC(C)Cc1ccc(I)cc1` (configuration not stated): the outcome in assay [5] is “inactive; inhibitor; fitted 0.3013 uM”. The outcome in [6], in [7] and in assay [8] was inactive.
